Where “and” joins values, the source holds several entries; their conditions need not be identical. Identical values can stand only once. Inconclusive results are not listed. For part of these data: Entries with a potency or affinity are not part of this list. Calls of active or inactive are those of the source. Unless noted, the rule behind the calls is not given here.

The target in assay [1] is 6-phosphogluconate dehydrogenase, decarboxylating (Homo sapiens) (UniProt P52209). Nature of the assay: inhibition of human phosphogluconate dehydrogenase – biochemical, recombinant enzyme, NADPH absorbance, primary screen (AID 1159550;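 active = at least 20% inhibition of 6-phosphogluconate dehydrogenase activity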). To be noted: recombinant 6PGD, NADPH absorbance 341 nm; at 10 µM; stronger effect = higher value.
Sequence of 6-phosphogluconate dehydrogenase, decarboxylating (Homo sapiens) (P52209 whole entry, looked up, the tested form may be a part): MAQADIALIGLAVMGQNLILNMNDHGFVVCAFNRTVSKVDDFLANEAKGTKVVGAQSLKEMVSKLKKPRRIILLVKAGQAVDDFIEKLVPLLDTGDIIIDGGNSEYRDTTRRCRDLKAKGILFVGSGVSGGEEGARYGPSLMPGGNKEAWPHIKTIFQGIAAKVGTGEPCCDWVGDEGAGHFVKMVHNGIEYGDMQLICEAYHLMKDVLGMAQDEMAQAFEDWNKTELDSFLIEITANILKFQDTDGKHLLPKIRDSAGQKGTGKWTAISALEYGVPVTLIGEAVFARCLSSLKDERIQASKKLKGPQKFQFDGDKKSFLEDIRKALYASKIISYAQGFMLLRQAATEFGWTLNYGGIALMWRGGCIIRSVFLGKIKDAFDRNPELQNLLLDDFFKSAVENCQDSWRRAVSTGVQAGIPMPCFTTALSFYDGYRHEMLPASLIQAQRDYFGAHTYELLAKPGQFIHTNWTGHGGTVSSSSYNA
For assay [2], the target named is Mitogen-activated protein kinase 7 (Homo sapiens) (UniProt Q13164). Nature of the assay: Gal4-ERK5 driven luciferase induction – cell-based, HTS, primary screen (AID 1508626;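 active = luciferase signal above three times the same-plate solvent-only control wells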;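 note: luciferase driven by Gal4-ERK5 fusion binding five Gal4 sites before minimal TATA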). The following applies: HeLa Gal4-ERK5 transactivation, 18 h, at 5 µM, stronger effect = higher value.
Sequence of Mitogen-activated protein kinase 7 (Homo sapiens) (Q13164 whole entry, looked up, the tested form may be a part): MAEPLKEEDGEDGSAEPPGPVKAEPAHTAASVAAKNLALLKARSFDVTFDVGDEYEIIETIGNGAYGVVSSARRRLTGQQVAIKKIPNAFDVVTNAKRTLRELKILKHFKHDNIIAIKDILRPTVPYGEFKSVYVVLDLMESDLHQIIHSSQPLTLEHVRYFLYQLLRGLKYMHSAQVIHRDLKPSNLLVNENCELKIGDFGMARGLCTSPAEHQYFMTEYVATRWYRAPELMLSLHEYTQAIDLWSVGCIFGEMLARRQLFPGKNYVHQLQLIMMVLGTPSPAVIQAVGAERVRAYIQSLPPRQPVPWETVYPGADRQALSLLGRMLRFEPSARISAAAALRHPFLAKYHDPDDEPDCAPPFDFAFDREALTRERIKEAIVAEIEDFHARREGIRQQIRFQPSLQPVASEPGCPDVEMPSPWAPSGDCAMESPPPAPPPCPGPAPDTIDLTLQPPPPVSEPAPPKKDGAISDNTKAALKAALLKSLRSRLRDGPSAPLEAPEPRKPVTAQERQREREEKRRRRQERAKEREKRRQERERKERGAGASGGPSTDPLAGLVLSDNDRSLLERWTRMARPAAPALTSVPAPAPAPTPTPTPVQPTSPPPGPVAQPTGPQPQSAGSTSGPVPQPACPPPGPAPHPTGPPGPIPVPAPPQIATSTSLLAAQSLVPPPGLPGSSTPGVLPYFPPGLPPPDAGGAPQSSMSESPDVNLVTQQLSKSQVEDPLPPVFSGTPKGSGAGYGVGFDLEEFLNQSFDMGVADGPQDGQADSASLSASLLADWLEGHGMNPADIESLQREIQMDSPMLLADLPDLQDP
Assay [3] deals with NAD(+) hydrolase SARM1 (Homo sapiens) (UniProt Q6SZW1). The assay can be described thus: blocking NAD cleavage by SARM1 SAM-TIR – cell lysate, NAD-Glo luminescence (AID 1508614;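 active = compound whose remaining NAD level is above about 45 nM, limit read from the data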;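 note: higher remaining NAD means stronger inhibition of SARM1 NADase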). The following applies: SAM-TIR HEK293T lysate NADase, at 1 µM, stronger effect = higher value.
Assay [4] in a line: antimalarial activity against Dd2 strain (AID 2302;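 active = growth inhibition above 50% at the single 2 µM test dose, taken to imply half-maximal potency below 2 µM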;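 note: 0% = DMSO untreated growth and 100% = chloroquine plus artemisinin killed control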). The following applies: P. falciparum Dd2 in RBCs, LDH growth readout, 72 h; at 2 µM; stronger effect = higher value.
Assay [5] in a line: human hepatoma cell viability loss – ATP luminescence, cytotoxicity control for P. falciparum antimalarial project, primary screen (AID 2303;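 active = inhibition above 50%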;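 note: 0% = DMSO wells and 100% = digitonin-killed cells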). To be noted: HepG2 viability, 24-48 h, at 10 µM, stronger effect = higher value.
Assay [6] deals with L-lactate dehydrogenase (Plasmodium falciparum (isolate CDC / Honduras)) (UniProt Q27743). The assay can be described thus: PfLDH activity inhibition – cell lysate, 3D7 strain, counter-screen for P. falciparum growth inhibition project (AID 2304).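 Note: 0% = vehicle and 100% = reference inhibitor.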 To be noted: P. falciparum 3D7 crude extract, LDH APAD/NBT absorbance; at 2 µM; stronger effect = higher value. Background: The purpose of a counterscreen is to sort out artefacts and off-target activity.
Sequence of L-lactate dehydrogenase (Plasmodium falciparum (isolate CDC / Honduras)) (Q27743 whole entry, looked up): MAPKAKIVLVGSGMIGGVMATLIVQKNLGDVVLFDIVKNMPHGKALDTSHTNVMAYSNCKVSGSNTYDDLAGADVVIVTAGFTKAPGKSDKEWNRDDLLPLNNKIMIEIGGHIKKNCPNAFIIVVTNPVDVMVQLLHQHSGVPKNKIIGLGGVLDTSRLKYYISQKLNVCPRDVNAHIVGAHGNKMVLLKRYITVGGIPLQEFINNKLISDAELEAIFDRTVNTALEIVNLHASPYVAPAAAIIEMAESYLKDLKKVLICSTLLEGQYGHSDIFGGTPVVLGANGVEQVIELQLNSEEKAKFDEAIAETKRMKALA

Assay [7] can be described thus: inhibition of 3D7 malaria parasite growth – strain 3D7 (AID 2306).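 Note: 0% = DMSO wells and 100% = chloroquine plus artemisinin control wells.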 The following applies: P. falciparum 3D7 erythrocytic growth, LDH absorbance, 72 h; at 2 µM; stronger effect = higher value.
Assay [8] has as its target Calcium-dependent protein kinase 1 (Plasmodium falciparum (isolate 3D7)) (UniProt P62344). The assay can be described thus: PfCDPK1 kinase inhibitors, biochemical, TCAMS library (AID 1159585; cut-off not given, nearly all actives have IC50 up to about 0.98 µM;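 note: inhibitors leave more ATP so luminescence rises with inhibition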). To be noted: recombinant PfCDPK1, Kinase-Glo ATP depletion luminescence.
For assay [9], the target named is Plasmodium falciparum protein kinase 6 (PK6, PF3D7_1337100) (UniProt Q8IDW1). The assay can be described thus: PfPK6 kinase inhibitors, biochemical, TCAMS library (AID 1159586). The following applies: recombinant PfPK6, Kinase-Glo ATP depletion luminescence. (Kinase-Glo reads ATP consumption through a luciferase reaction.)
Sequence of Plasmodium falciparum protein kinase 6 (PK6, PF3D7_1337100) (Q8IDW1 1-305): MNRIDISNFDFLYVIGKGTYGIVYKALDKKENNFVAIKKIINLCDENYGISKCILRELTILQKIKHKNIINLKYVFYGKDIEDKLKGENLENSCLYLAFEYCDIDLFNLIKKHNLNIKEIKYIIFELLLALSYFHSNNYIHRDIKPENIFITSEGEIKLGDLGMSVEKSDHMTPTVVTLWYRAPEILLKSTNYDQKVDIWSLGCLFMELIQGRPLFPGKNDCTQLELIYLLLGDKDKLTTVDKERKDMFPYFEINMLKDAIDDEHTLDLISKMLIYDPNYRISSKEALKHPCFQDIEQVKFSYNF
Assay [10] deals with Protein kinase 7 (PK7), Plasmodium falciparum 3D7 (PF3D7_0213400) (UniProt Q7YTF7). Nature of the assay: inhibition of Plasmodium PK7 catalytic activity – biochemical, TCAMS antimalarial set, Kinase-Glo luminescence (AID 1159587). To be noted: recombinant PfPK7, Kinase-Glo ATP depletion luminescence.
Sequence of Protein kinase 7 (PK7), Plasmodium falciparum 3D7 (PF3D7_0213400) (Q7YTF7 1-343): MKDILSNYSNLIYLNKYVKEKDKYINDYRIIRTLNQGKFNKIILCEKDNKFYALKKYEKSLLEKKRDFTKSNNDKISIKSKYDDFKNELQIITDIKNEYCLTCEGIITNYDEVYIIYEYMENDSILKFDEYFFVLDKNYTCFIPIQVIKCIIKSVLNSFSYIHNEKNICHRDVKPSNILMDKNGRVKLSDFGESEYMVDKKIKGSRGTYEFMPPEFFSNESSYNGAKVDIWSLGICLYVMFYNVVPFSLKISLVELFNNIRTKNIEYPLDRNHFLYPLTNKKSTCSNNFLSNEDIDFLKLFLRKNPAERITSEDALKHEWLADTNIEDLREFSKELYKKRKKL
For assay [11], the target named is Calcium-dependent protein kinase 4 (Plasmodium falciparum (isolate 3D7)) (UniProt Q8IBS5). The assay can be described thus: PfCDPK4 kinase inhibitors, biochemical, TCAMS library (AID 1159588; cut-off not given, nearly all actives have IC50 up to about 0.91 µM). The following applies: recombinant PfCDPK4, Kinase-Glo ATP depletion luminescence.
Sequence of Calcium-dependent protein kinase 4 (Plasmodium falciparum (isolate 3D7)) (Q8IBS5 whole entry, looked up): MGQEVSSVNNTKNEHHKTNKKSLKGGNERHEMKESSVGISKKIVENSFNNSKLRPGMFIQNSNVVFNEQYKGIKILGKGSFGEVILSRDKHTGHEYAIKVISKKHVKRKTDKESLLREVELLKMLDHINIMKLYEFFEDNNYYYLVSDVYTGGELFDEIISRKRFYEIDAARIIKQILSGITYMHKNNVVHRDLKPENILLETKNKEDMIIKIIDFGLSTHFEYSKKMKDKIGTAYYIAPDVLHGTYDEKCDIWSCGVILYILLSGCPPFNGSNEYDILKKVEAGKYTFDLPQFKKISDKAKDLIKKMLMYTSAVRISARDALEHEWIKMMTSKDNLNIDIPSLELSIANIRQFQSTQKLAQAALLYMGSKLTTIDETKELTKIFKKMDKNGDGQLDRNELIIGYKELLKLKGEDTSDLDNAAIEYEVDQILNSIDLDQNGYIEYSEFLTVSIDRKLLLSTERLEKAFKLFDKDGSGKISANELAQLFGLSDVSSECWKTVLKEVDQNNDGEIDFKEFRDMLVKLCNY
Assay [12] has as its target ATP-dependent translocase ABCB1 (Homo sapiens) (UniProt P08183). Nature of the assay: P-glycoprotein substrate transport blockade – cell-based (AID 377; in the data active = fluorescence slope change above about 50%). To be noted: MDR1-expressing cells, fluorescent substrate accumulation slope; stronger effect = higher value; concentration not given here.
A short description of assay [13]: P. berghei load reduction in hepatocytes – cell-based, HepG2, luciferase luminescence, HepG2 viability, primary screen (AID 624349; in the data active = parasite load remaining mostly below about 12%, no sharp cut-off; inactive = mostly above about 10%;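 note: 100% = mean of DMSO negative control wells on the same plate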). The following applies: P. berghei liver stage in HepG2, luciferase luminescence, concentration not given here; parasite load remaining: stronger effect = lower value; viability: measured here: HepG2 viability without parasites.
Assay [14] can be described thus: viability loss with induced miR-34 in A549 – imaging, A549 dox-inducible miR-34, nuclei and caspase counts, primary screen (AID 1347080;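 active = compounds whose cell count with miR-34 switched on is under 0.7 times the count with it off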). The following applies: A549 miR-34 inducible, Hoechst nuclei count, 48 h.

Sequence of Calcium-dependent protein kinase 1 (Plasmodium falciparum (isolate 3D7)) (P62344 whole entry, looked up): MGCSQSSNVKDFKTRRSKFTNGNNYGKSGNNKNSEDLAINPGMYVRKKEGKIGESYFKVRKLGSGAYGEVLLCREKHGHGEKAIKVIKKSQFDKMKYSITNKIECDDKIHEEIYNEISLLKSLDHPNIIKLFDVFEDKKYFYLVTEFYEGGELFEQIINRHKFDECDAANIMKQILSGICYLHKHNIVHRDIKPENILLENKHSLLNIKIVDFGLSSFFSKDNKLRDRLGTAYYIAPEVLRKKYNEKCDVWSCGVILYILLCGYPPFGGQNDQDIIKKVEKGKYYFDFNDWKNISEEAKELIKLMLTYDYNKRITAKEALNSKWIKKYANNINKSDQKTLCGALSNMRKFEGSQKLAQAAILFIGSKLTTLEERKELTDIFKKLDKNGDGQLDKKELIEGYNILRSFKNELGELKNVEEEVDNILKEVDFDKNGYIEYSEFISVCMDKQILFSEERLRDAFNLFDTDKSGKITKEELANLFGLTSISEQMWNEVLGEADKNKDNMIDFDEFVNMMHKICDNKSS
Sequence of ATP-dependent translocase ABCB1 (Homo sapiens) (P08183 whole entry, looked up): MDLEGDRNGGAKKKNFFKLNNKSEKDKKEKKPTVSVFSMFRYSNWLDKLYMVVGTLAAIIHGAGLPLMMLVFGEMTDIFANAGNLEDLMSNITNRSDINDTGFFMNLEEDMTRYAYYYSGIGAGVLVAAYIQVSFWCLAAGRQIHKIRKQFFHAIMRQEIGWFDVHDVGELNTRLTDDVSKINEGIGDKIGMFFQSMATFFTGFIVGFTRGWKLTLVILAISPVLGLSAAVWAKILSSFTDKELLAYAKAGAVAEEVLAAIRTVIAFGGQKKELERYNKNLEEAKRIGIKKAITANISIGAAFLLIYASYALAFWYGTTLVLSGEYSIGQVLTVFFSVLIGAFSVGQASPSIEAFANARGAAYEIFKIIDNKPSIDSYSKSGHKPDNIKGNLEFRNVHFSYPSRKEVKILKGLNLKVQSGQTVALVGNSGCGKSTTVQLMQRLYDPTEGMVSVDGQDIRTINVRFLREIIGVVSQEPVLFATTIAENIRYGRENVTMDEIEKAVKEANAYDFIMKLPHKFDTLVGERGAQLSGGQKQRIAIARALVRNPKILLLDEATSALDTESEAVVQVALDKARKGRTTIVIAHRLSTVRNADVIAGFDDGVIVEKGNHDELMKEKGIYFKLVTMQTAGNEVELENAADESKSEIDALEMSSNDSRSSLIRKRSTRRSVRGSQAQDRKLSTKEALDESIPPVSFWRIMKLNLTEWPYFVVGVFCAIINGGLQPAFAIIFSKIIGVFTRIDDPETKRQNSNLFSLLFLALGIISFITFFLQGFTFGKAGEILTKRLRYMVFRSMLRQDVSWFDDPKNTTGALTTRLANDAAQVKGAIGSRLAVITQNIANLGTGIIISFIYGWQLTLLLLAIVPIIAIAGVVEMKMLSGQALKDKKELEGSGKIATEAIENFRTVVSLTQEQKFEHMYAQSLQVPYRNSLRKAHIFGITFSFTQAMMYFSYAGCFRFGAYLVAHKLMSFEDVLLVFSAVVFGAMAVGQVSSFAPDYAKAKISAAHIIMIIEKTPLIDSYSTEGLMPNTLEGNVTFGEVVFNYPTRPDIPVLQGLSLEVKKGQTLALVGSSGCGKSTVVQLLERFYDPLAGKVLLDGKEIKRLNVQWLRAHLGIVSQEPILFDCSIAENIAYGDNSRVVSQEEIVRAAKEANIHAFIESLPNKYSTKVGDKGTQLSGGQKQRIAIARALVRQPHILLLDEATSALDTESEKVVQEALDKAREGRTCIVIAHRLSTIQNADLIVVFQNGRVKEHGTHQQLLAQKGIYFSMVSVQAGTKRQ

Usually inhibition stands for the change of the read-out against control, counted positive when it falls. As to `COP(=S)(OC)SCn1nnc2ccccc2c1=O`, the inhibition in assay [1] is 1.29% (inactive). Moreover, the luciferase signal in assay [2] is 64 AU (inactive).
As for `COP(=S)(OC)Oc1ccc([N+](=O)[O-])cc1`, the inhibition in assay [1] was -0.396% (inactive). In [2], the luciferase signal is 72 AU (inactive).
Take `C[C@@H](CO)NC(=O)[C@@H]1C=C2c3cccc4[nH]cc(c34)C[C@H]2N(C)C1`: the inhibition in [1] is -3.88% (inactive). In addition, the remaining NAD in assay [3] is 10 nM (inactive). Moreover, the luciferase signal in [2] was 20 AU (inactive).
`CC1(C)C(=O)C=C[C@]2(C)[C@H]3CC[C@@]4(C)[C@H](c5ccoc5)OC(=O)[C@H]5O[C@]54[C@]3(C)[C@H](O)C[C@@H]12`: in [1], the inhibition was 3.18% (inactive). Also, the luciferase signal in assay [2] was 16 AU (inactive).
Turning to `Cc1ccc2c(C3=CCN(CCCCC4(C)C(=O)Nc5c(F)cccc54)CC3)c(C)[nH]c2c1` (stereo unspecified), the figures for the growth inhibition in assay [4] and in assay [7] were 89% (active) and 95% (active), respectively. Besides, the inhibition in assay [5] was 5% (inactive); in assay [6], -4% (inactive). The result in assay [8], in assay [9], in [10] and in assay [11] was inactive.
Turning to `CO[C@H]1C[C@H](O[C@H]2CC[C@@]3(C)[C@H](CC[C@@H]4[C@@H]3CC[C@]3(C)[C@@H](C5=CC(=O)OC5)[C@@H](OC(C)=O)C[C@]43O)C2)O[C@@H](C)[C@@H]1O`, the inhibition in assay [1] is 5.8% (inactive). In addition, the luciferase signal in [2] is 32 AU (inactive).
Taken in the same sequence, the figures for `COC(=O)[C@]1(C)CC[C@]2(C)CC[C@]3(C)C4=CCc5c(cc(O)c(O)c5C)[C@]4(C)CC[C@@]3(C)[C@@H]2C1` were 5.04% (inactive) and 20 AU (inactive).
Regarding `CC1(C)C(=O)C=C[C@@]2(C)C1=C(O)C(=O)[C@]1(C)[C@@H]2CC[C@@]2(C)[C@H](c3ccoc3)C[C@H]3O[C@]321`, the inhibition in assay [1] is 11.8% (inactive). Moreover, the luciferase signal in [2] is 12 AU (inactive).
Broadly, the viability is a read-out of living cells in per cent, often relative to untreated cells. For the compound `C[C@H]1CC[C@]2(NC1)O[C@H]1C[C@H]3[C@@H]4CC[C@H]5C[C@@H](O)CC[C@]5(C)[C@H]4CC[C@]3(C)[C@H]1[C@@H]2C`, the fluorescence slope change in assay [12] was 83.2% (active). Also, in assay [13], the parasite load remaining is 75.2% (inactive). Also, the viability in assay [13] was found to be 101%. The inhibition in assay [1] is -31.5% (inactive). Besides, the fold change was 0.873 (inactive) in assay [14] (stronger effect = lower value, cell number ratio, induced over uninduced) and 1.03 in assay [14] (measured here: relative caspase fold change +Dox/-Dox). The cell count is 9790 in assay [14] (measured here: total cells with miR-34 induction, stronger effect = lower value) and 11200 in assay [14] (measured here: total cells without miR-34 induction). In [2], the luciferase signal is 104 AU (inactive).
`O=C1CCCC2C3CC(CN12)C1CCCCN1C3` (stereo unspecified): the inhibition in assay [1] was -2.75% (inactive). Also, the luciferase signal in assay [2] was 60 AU (inactive).
Regarding `COc1ccc(CCNCc2ccc3nc(N)cc(C)c3c2)cc1`, the results for the growth inhibition in assay [4] and in assay [7] were 86% (active) and 100% (active), respectively. The inhibition in assay [5] is 23% (inactive); in assay [6], -5% (inactive). Besides, the outcome in assay [8], in [9], in assay [10] and in [11] was inactive.
For the compound `CNCCCCCCc1ccc(CC(C)NCC(O)c2cccc(Cl)c2)cc1` (stereo unspecified), the growth inhibition in assay [4] was 76% (active); in assay [7] it was 94% (active). Moreover, the inhibition in assay [5] is 22% (inactive); in [6] it was 4% (inactive). Also, the outcome in assay [8], in [9], in assay [10] and in assay [11] was inactive.
For the compound `COC(=O)c1ccc(C[C@@H](C)NC[C@H](O)c2cccc(C(F)(F)F)c2)cc1`, the growth inhibition in assay [4] is 93% (active) and 87% (active); in assay [7], 97% (active). For the same compound, the inhibition in [5] was 1% (inactive) and -5% (inactive); in assay [6], -6% (inactive) and -2% (inactive). The outcome in [8], in assay [9], in assay [10] and in assay [11] was inactive.
For the compound `CC(Cc1ccc(OCCOc2ccccc2)cc1)NCC(O)c1cccc(C(F)(F)F)c1` (stereo unspecified), the growth inhibition in assay [4] is 76% (active); in assay [7], 91% (active). Also, the inhibition in assay [5] is 16% (inactive); in assay [6], -6% (inactive). Besides, the outcome in [8], in assay [9], in [10] and in assay [11] was inactive.

The values above are taken from PubChem BioAssay.
